Laboratory results reported in PubChem BioAssay (NCI).
About 83,000 compounds went through this panel and 20% of them were active in at least one assay; those are over-represented in the sample as a whole.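 The endpoint reported here, percent growth, reads 100 for growth as untreated, 0 for no net growth and -100 for all cells dead.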 Unmarked numbers belong to inactive results. Calls of active or inactive are those of the source. How the source made its calls: active means growth percent below 10; inactive means the rest.

Experiments:
Assay in all cases: NCI-60 one-dose screen, 48 h (100 = growth as untreated, 0 = no growth, -100 = all killed)
Settings in all cases: 10 µM unless noted
[1] = tested on: T-47D breast
[2] = tested on: BT-549 breast
[3] = tested on: MDA-MB-435 melanoma
[4] = tested on: SW-620 colon
[5] = tested on: MCF7 breast
[6] = tested on: HCT-116 colon
[7] = tested on: HCC-2998 colon
[8] = tested on: KM12 colon

Row | Compound | growth [1] | growth [2] | growth [3] | growth [4] | growth [5] | growth [6] | growth [7] | growth [8]
1 | CCCCOc1nc2ccc(Cl)cc2cc1/C=C/C(=O)/C=C/c1ccc(Cl)cc1 | 53.8% | 36.3% | 2.31% (active) | 42.5% | 23% | -29.1% (active) | 60.4% | 51.6%
2 | O=C(Nc1cccc(-n2ccc3c(NC(=O)c4ccccc4)nccc32)c1)Nc1cc(C(F)(F)F)cc(C(F)(F)F)c1 | 55% | 2.85% (active) | -34.1% (active) | 21.2% | 13.6% | -15.8% (active) | 13.2% | -15.2% (active)
3 | O=C(CSc1nnc(-c2ccccc2)o1)Nc1ccc(C(=O)/C=C/c2ccccc2)cc1 | 79.4% | 74.5% | 55.5% | 39.4% | 7.77% (active) | -2.15% (active) | 46.5% | 30.2%
4 | Cc1nccc2c3ccc(OCc4cn(Cc5ccc(Br)cc5)nn4)cc3n(CCCc3ccccc3)c12 | 93.3% | 88.2% | 96.7% | 97.8% | 75.2% | 63.6% | 84.7% | 92.6%
5 | NC(N)=N/N=C/c1ccc([N+](=O)[O-])cc1 | 98.7% | 85.5% | 112% | 94.1% | 93.1% | 90.6% | 99.9% | 103%
6 | COc1ccc(/C=C/C(=O)c2ccc(-n3cc(CN4CCN(c5cc6c(cc5F)c(=O)c(C(=O)O)cn6C5CC5)CC4)nn3)cc2)cc1OC | 28.1% | 51% | 5.4% (active) | 9.41% (active) | 16.1% | -39.5% (active) | -39.7% (active) | 8.81% (active)
7 | O=C(NCCNc1nccc(-c2c(-c3cccc(O)c3)nc3sccn23)n1)c1ccccc1O | 61.8% | 45.7% | 14.3% | 77.9% | 37% | 25.9% | 81% | 46.7%
8 | Nc1nc(-c2cc3c(cc2Cl)NC(=O)/C3=C/c2ccc(Cl)cc2)cs1 | 18.1% | 26.3% | 1.64% (active) | 30% | 16.8% | 24.2% | 73.3% | 36%
9 | O=C(Nc1ccccc1F)Nc1ccccc1Cl | 72.5% | 85.7% | 97.4% | 96.2% | 90.5% | 101% | 99.2% | 83.5%
10 | O=[N+]([O-])c1cccc(C(c2ccccc2)c2ccccc2)c1 | 83.2% | 106% | 99.5% | 87.7% | 106% | 65.6% | 92.5% | 87%
11 | COc1ccc(-c2ccc(NC(=O)Nc3ccc(Cl)c(C(F)(F)F)c3)c(C)n2)cc1 | 21.5% | 66.2% | 71.9% | 67% | 36.7% | 23.7% | 69.2% | 37.4%
12 | C=C1C(=O)O[C@H]2[C@H]1CC/C(CNC(=O)/C1=C/CC[C@@]3(C)O[C@H]3[C@H]3OC(=O)C(=C)[C@@H]3CC1)=C\CC[C@@]1(C)O[C@@H]21 | 69.8% | 101% | 96.4% | 77.4% | 75% | 82.5% | 105% | 102%
13 | O=C1c2ccccc2OC=C(c2ccccc2)N1CCCCNc1ccc(F)cc1 | 36.3% | 59.1% | 108% | 103% | 85.6% | 59.4% | 104% | 84.4%
14 | O=C1COc2ccccc2C(=O)N1CCCCNc1ccccc1 | 73.3% | 46% | 98.1% | 92.3% | 82.8% | 77.4% | 94.5% | 79.9%
15 | COc1ccc(-c2nn(-c3ccc(NC(=O)Nc4ccc(Cl)c(C(F)(F)F)c4)cc3)cc2-c2ccncc2)cc1Cl | 24.7% | 0.583% (active) | -16.6% (active) | 3.24% (active) | 7.96% (active) | -7.68% (active) | 11.3% | 0.474% (active)
16 | O=C(Nc1cccc([N+](=O)[O-])c1)c1ccc2ccccc2c1O | 35.8% | 80% | 49.7% | 74% | 77% | 59.4% | 67% | 79.1%

Row | Compound | growth [1] | growth [2] | growth [3] | growth [4] | growth [5] | growth [6] | growth [7] | growth [8]
17 | O=S(=O)(CCN1CCOCC1)Nc1cc(-c2ccc3ncnc(Nc4ccc(F)c(Cl)c4)c3c2)cnc1Cl | -32.6% (active) | -9.24% (active) | 6.92% (active) | 30.4% | 13.6% | 18.9% | 17.4% | 20.8%
18 | COc1ccc(NC(=O)COCCOCCNC[C@@H]2C(=O)O[C@H]3[C@H]2CC/C(COC(=O)OC/C2=C/CC[C@@]4(C)O[C@H]4[C@H]4OC(=O)[C@@H](CN(C)C)[C@@H]4CC2)=C\CC[C@@]2(C)O[C@@H]32)c(O)c1C(N)=O | 15.8% | 56.8% | 49.6% | -6.42% (active) | 19.4% | -38.6% (active) | 106% | 79.3%
19 | O=C(COc1ccc(Cl)cc1)N1CCN(Cc2ccc3c(c2)OCO3)CC1 | 78.2% | 98.3% | 101% | 97% | 103% | 102% | 99.9% | 102%
20 | Cc1ccc(-c2nc3c(N=Nc4ccc(S(N)(=O)=O)cc4)c(N)nn3c(N)c2C#N)cc1 | 34.1% | 56% | 52.3% | 16.5% | 28.3% | 13.7% | 52.4% | 29.2%
21 | CNCCCOc1c(Br)cc(CCNC(=O)/C(Cc2cc(Br)c(OC)c(Br)c2)=N/O)cc1Br | -27.5% (active) | 48% | -59.6% (active) | -47.1% (active) | -40.3% (active) | -91.6% (active) | -49.5% (active) | -1.14% (active)
22 | Cc1ccc(-c2cn3cc([N+](=O)[O-])ccc3n2)cc1 | 46.6% | 53.9% | 70.8% | 100% | 34.8% | 70.3% | 88% | 91.4%
23 | CN1CCN(CC(O)COc2c(Br)c(Br)c(Br)c3c2OC(C)(C)C3)CC1 (stereo not drawn) | 81.3% | 78.4% | 18.7% | 47.3% | 59.5% | 20.7% | 12.4% | 57.2%
24 | Cc1ccc2nc(-c3ccc(-n4on4-c4ccc(/C=C/c5ccc(-n6on6-c6ccc(-c7nc8ccc(C)cc8s7)cc6)cc5S(=O)(=O)O)c(S(=O)(=O)O)c4)cc3)sc2c1 | 95.5% | 114% | 110% | 117% | 110% | 103% | 107% | 103%
25 | O=C(NCCNc1nccc(-c2c(-c3cccc(O)c3)nc3sccn23)n1)Nc1cccc(C(F)(F)F)c1 | 63.8% | 41.1% | -3.01% (active) | 30.3% | 55.6% | 56.8% | 23% | 14%
26 | CC[C@H]1[C@@H]2C=C[C@@H]3[C@H]4C/C=C\C(=O)NCCC[C@@H]5NC(=O)/C(=C(O)/C=C/[C@@H]4C[C@@H]3[C@H]2C[C@H]1C)C5=O | 33.7% | -49.2% (active) | -81% (active) | 69.2% | 41.3% | -11.8% (active) | 52.8% | 63.8%
27 | c1coc(CSc2ncnc3nc[nH]c23)c1 | 93.6% | 120% | 116% | 97.9% | 89.9% | 97.7% | 107% | 102%
28 | CN(C)c1ccc(/C=N/N=C(N)N)cc1 | 81.9% | 93.3% | -13.9% (active) | 37.4% | 31.9% | 52.8% | 68.2% | 42.6%
29 | CC(=O)c1cc2c(N)c(C(=O)Nc3cccc(Cl)c3)sc2nc1C | 83.6% | 75.5% | 2.38% (active) | 98.2% | 74% | 102% | 85.3% | 84.1%
30 | FC(F)(F)c1cn(CC2CNC2)c2ncnc(Cl)c12 | 102% | 125% | 109% | 104% | 103% | 108% | 99.5% | 104%
31 | COc1cc(Nc2ncccc2C(=O)Nc2nc3ccc(F)cc3s2)cc(OC)c1OC | 36.2% | 89.3% | 21% | 96.8% | 94.9% | 13.8% | 84.7% | 78.9%
